# Screen size: about 2,400 compounds; about 360 (15%) were called active. Only a sample is shown. Potency and affinity values are given separately. A number with no mark means an inactive call.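 How the source made its calls: active means viability falls under 70% at one or more tested concentrations, taken as toxicity; inactive means viability stays over 70% at every dose.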
# Assay: HeLa cell cytotoxicity, dose response, cytotoxicity control for MgcRacGAP inhibitor project (AID 624300);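 further: 100% = median of untreated control wells on the same plate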
# Details: CellTiter-Glo luminescence, 24 h; series mostly up to 100 µM; viability: at the top concentration
row,Structure (SMILES),viability [%]
1,COc1ccc(NC(=O)NS(=O)(=O)c2ccc(C)cc2)cc1OC,86.5
2,CCc1nnc(N/N=C/c2cc(Br)c(O)cc2O)n1N,92.8
3,COc1cc(/C=C/C(=O)OCC(=O)NCc2ccc(F)cc2)ccc1O,109
4,CCN(CC)c1ccc(Nc2nc(-c3cccnc3)cs2)cc1,101
5,CCN(CC)c1ccc(NC(=O)c2ccc(Br)o2)cc1,93
6,COc1ccc(N2CCC(CNC(=O)Nc3ccc(C)c(C)c3)C2)cc1 (centres undefined),96.6
7,COc1cc(C(=O)N/N=C/c2ccc(OC)c(CN3CCN(c4ccc(F)cc4)CC3)c2)ccc1O,101
8,CC1=CC(c2ccccc2)NC(=S)N1 (centres undefined),98.5
9,COc1ccc(NC(=O)C(C)N2CCN(C)CC2)cc1 (centres undefined),102
10,COc1cc2c(cc1N)-c1ccc(N)cc1C2,83.6
11,COc1ccc(NC2CCCN(C(=O)c3csc(C(C)C)n3)C2)cc1 (centres undefined),106
12,CCOc1cc(/C=N/NC(=O)c2ccc(=O)n(C)c2)ccc1O,103
13,O=C(CNC(=O)c1ccncc1)N/N=C/c1ccc(O)cc1O,88
14,COc1cc(/C=N/NC(=O)c2nonc2C)ccc1O,93.3
15,COc1cc(/C=N/NC(=O)C2=NNC(=O)C2C)ccc1O (centres undefined),101
16,Cc1nonc1C(=O)N/N=C/c1ccc(O)cc1,87.1
17,COc1cc(/C=N/NC(=O)Cc2nnc(NC(=O)c3ccccc3)s2)ccc1O,97.2
18,CC(=O)Nc1ccc(S(=O)(=O)Nc2ccc(Nc3ccccc3)cc2)cc1,106
19,CCn1c(C)nc2cc(C(=O)N/N=C/c3ccc(O)cc3)ccc21,113
20,Cc1nn2cc(-c3ccc(N)cc3)nc2s1,101
21,COc1cc(/C(C)=N/NC(=O)Cc2c(C)[nH][nH]c2=O)ccc1O,99.8
22,C=CCn1c(CNc2ccc(C)cc2)nnc1SCC(=O)N/N=C/c1ccc(O)cc1O,89.8
23,CC(C)Cn1c(-c2ccc(Br)o2)n[nH]c1=S,97.4
24,CCN(CC)CCNCC(=O)Nc1ccc(Oc2ccccc2)cc1,97.4
25,CCC(=O)c1ccccc1OCCN1CCN(CC)CC1,89.8
26,CN(C)c1ccc(Cc2ccc(N(C)C)cc2)cc1,95.3
27,O=C1c2c([N+](=O)[O-])cc([N+](=O)[O-])cc2S(=O)N1Cc1ccccc1 (centres undefined),106
28,COc1cc(/C=C/C(=O)OCC(=O)Nc2cccc(F)c2)ccc1O,94.6
29,O=[S@]1Oc2ccccc2-c2ccccc21,107

# Source: PubChem BioAssay AID624300 (Southern Research Specialized Biocontainment Screening …, 2012)
